NS1 function inh = blocks influenza NS1 protein function; Potency, µM (top dose mostly 46.1 µM); actives 0.4% (n = 270,000); calls by dose curve; further: actives are rising curves; nearly all actives have a fitted effect of over 50% in size
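S. cerevisiae expressing influenza A NS1, grown in glucose, washed, then diluted 1:100 into pH 6.0 -URA galactose medium with 23 nl compound. Growth recovery read as OD600; NS1-free strain serves as control.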
SARS PLP yeast = SARS-CoV PLP inhibition in yeast. Potency, µM (series often up to 32.9 µM), hits mostly activators. S. cerevisiae expressing SARS-CoV PLpro, growth rescue. actives 0.19% (n = 330,000). AID 485353; calls by dose curve; further: nearly all actives have a fitted effect of over 55% in size
Pf growth 48h = P. falciparum growth inhibition at 48 hours (one generation); P. falciparum luciferase growth in erythrocytes, 48 h; actives 5.9% (n = 310,000); Potency, µM (series often up to 28.7 µM), usual class: inhibitors
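In quantitative HTS format, infected erythrocytes bearing luciferase-reporter parasites were treated for a single generation at 37 C. Luminescence after adding detection reagent served as the growth measure.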
Pf growth 96h = inhibits malaria parasite growth, 96 h; P. falciparum luciferase reporter growth, 96 h; Potency, µM (series often up to 28.7 µM), usual class: inhibitors; actives 6.9% (n = 320,000); AID 504834
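Erythrocytes infected with luciferase-expressing P. falciparum were dispensed at 2% hematocrit and 0.05% parasitemia (final), then incubated with compounds 96 hours at 37 C in 5% CO2. Luminescence after detection reagent addition reported growth.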
Each line names hits and unclear results; the compound was inactive in the other large screens. A selection: hits, their analogues and other compounds. The true share with any hit is near 10%. Unless noted, the call rests on the fitted dose curve; in most records, active means well fitted inhibition curve with a large enough effect; inconclusive means small, poorly fitted or top-dose-only effect, or another doubt; inactive means no such curve, though single readings can be large or run the other way.

COc1ccc2c(c1OC)C(=O)OC2N1C(=O)CC[C@H]1C(=O)Nc1ccc2c(c1)OCO2 (stereo partly specified)	none
Cc1ccc(N2C(=O)NC(=O)C3(Cc4ccccc4N4CCN(c5ccccc5)CC43)C2=O)cc1 (stereo unspecified)	Pf growth 48h inconclusive, Pf growth 96h inconclusive
CCCCCc1ccc(-c2ccc(OC)cc2)nc1	Pf growth 96h 10.4µM
Cc1ccccc1-c1nnc(SCC(=O)c2c(N)n(C3CC3)c(=O)[nH]c2=O)o1	none (no result: NS1 function inh)
Cc1cc(C)n(-c2ccc(NC(=O)C3CCCCN3Cc3cccc4c3OCO4)cc2)n1 (stereo unspecified)	none
Cc1ccc(NC(=O)Cn2nnc(C(=O)NCc3ccc4c(c3)OCO4)c2N)cc1	none
Cc1cc(=O)oc2cc(OCC(=O)N3CC[C@@]4(O)CCCC[C@H]4C3)c(Cl)cc12	Pf growth 96h inconclusive
COc1cc2c(cc1OC)CN(C(=O)CSc1nc(C)cc(C)c1C#N)CC2	Pf growth 48h inconclusive, Pf growth 96h 6.6µM
O=C(NC1CCCC1)C(c1cccnc1)N(C(=O)c1csnn1)c1ccccc1 (stereo unspecified)	none
N#Cc1ccc(/C=N/NC(=O)CCc2ccc(S(=O)(=O)N3CCOCC3)cc2)cc1	Pf growth 48h inconclusive, Pf growth 96h 6.6µM
CCc1nc2ccccc2c(C(=O)Nc2ccc(F)cc2)c1C	Pf growth 96h inconclusive
COc1ccc(-c2nc3cc(NC(=O)Cc4ccc(OC)c(OC)c4)ccc3o2)cc1	Pf growth 96h 4.15µM
COc1ccc(OC)c(C2Nc3nc4ccccc4n3C(C)=C2C(=O)Nc2ccc(C)cc2C)c1 (stereo unspecified)	NS1 function inh inconclusive, Pf growth 48h 7.4µM (no result: Pf growth 96h)
N#CC(=Cc1ccc(O)c(O)c1)C(N)=S	none (no result: SARS PLP yeast, Pf growth 48h, Pf growth 96h)
COc1ccc(CC2(CO)CCN(S(=O)(=O)c3c(C)nn(C)c3Cl)CC2)cc1	none
CCCn1nc2ccccc2c1P(=N)(N1CCOCC1)N1CCOCC1	Pf growth 96h 11.7µM
CCCC1S/C(=N/N=C/c2ccc(OC)cc2)N(Cc2ccccc2)C1=O (stereo unspecified)	Pf growth 48h inconclusive (no result: Pf growth 96h)
COC(=O)/C(C#N)=C/c1c(N2CCN(c3cccc(Cl)c3)CC2)nc2c(C)cccn2c1=O	Pf growth 48h inconclusive, Pf growth 96h inconclusive
COc1ccc(S(=O)(=O)N2CCOCC2)cc1NC(=O)CSc1ncccn1	none (no result: NS1 function inh, Pf growth 48h, Pf growth 96h)
CCN(CC)CCCOC(=O)C1(c2ccccc2)CCCC1	none (no result: Pf growth 96h)
CC1=CC(C)(C)N2C(=O)C3(C(C#N)=C(N)OC4=C3C(=O)CC(C)(C)C4)c3c(C)c(C)cc1c32 (stereo unspecified)	SARS PLP yeast inconclusive, Pf growth 96h 4.1µM (no result: Pf growth 48h)
CCC(=O)N1CCN(c2ccc(NC(=S)NC(=O)c3cccc([N+](=O)[O-])c3)cc2)CC1	Pf growth 96h 7.4µM
O=C(O)CCN1C(=S)CSC1=S	none (no result: SARS PLP yeast, Pf growth 48h, Pf growth 96h)
S=c1[nH]nc(-c2ccc(Cl)cc2)n1Cc1ccccc1	SARS PLP yeast inconclusive
COc1ccc(C(=O)NCCC2=CCCCC2)cc1S(=O)(=O)N1CCOCC1	Pf growth 48h inconclusive, Pf growth 96h inconclusive (no result: NS1 function inh)
CCOC(=O)c1oc2ccc(S(=O)(=O)n3nc(-c4cc(OC)c(OC)c(OC)c4)cc3N)cc2c1C	Pf growth 48h 13.1µM (no result: NS1 function inh)
COc1cc(OC)c(/C=N/NC(=O)c2ccncc2)c(OC)c1	none
O=C(NCCCNCCCNC(=O)c1ccc(/C=N/O)nc1)c1ccc(/C=N/O)nc1	Pf growth 48h 9.3µM, Pf growth 96h 2.6µM
CCN1CCN(C(=O)c2cc(COc3ccc(F)cc3F)on2)[C@@H](C)C1=O	none
COCNc1nc(OCC#N)nc(N(C)C)n1	Pf growth 96h inconclusive
O=C(COc1ccc([N+](=O)[O-])cc1)NNC(=O)Nc1ccccc1F	none
CCN1C(=NCC2CC2)N[C@@H](c2cccc(C(F)(F)F)c2)C(C(=O)OC)=C1C	Pf growth 48h inconclusive, Pf growth 96h 12µM
CC1CCCN(C(=O)CSc2ncccn2)C1 (stereo unspecified)	none
COc1ccc(NC(=O)CSCC(=O)N2c3ccccc3CCc3ccccc32)cc1	Pf growth 48h inconclusive, Pf growth 96h inconclusive
Cc1ccc(C)c(OCCC(=O)Nc2ccc(S(=O)(=O)N3CCCC3)cc2)c1	Pf growth 48h inconclusive, Pf growth 96h 9.28µM (no result: NS1 function inh)
CN(CC(=O)N1CCCc2c1c(=O)oc1ccc(O)cc21)Cc1ccccc1	Pf growth 48h 9.3µM, Pf growth 96h inconclusive
COc1ccc2c(c1OC)C(=O)N1C2SC[C@H]1C(=O)NC1CCCC1 (stereo partly specified)	none
NC(=O)CSc1nnc(Cc2cccs2)n1C1CCCCC1	Pf growth 96h inconclusive (no result: Pf growth 48h)
O=C(O)CNC(=O)C12CC3CC(CC(Cl)(C3)C1)C2	none
CCc1ccc2[nH]c(=O)c(CN(Cc3ccccc3OC)Cc3nnnn3Cc3ccco3)cc2c1	NS1 function inh inconclusive, Pf growth 48h 4.7µM, Pf growth 96h inconclusive
CC(C#N)Sc1ccc(S(=O)(=O)N(C)C2CCCCC2)cn1 (stereo unspecified)	none (no result: NS1 function inh)
CCOC(=O)C1=CC[C@@H](c2ccccc2Cl)N(S(=O)(=O)c2ccc(C)cc2)[C@H]1C(=O)OCC	Pf growth 48h 13µM, Pf growth 96h inconclusive (no result: NS1 function inh)
CCn1c(-c2cc(Br)cc(OC)c2O)nc2cc(S(=O)(=O)N(C)C)ccc21	Pf growth 48h inconclusive, Pf growth 96h 12µM
Cc1[nH]c2ccccc2c1/C=N/NC(=O)c1cccc(Br)c1	none
NS(=O)(=O)c1ccc(CCNC(=O)COC(=O)CN2C(=O)C3CCCCC3C2=O)cc1 (stereo unspecified)	none
CN1CCN(CC(O)COC(c2ccc(Cl)cc2)c2ccc(Cl)cc2)CC1 (stereo unspecified)	Pf growth 96h 9.3µM (no result: Pf growth 48h)
COc1ccccc1NC(=O)Nc1nc(-c2cccnc2)nc2ccccc12	none (no result: SARS PLP yeast, Pf growth 48h, Pf growth 96h)
CC(C)[C@H](CO)N(Cc1cccc(F)c1)c1nc(Nc2cccc(Cl)c2)c2ncn(C(C)C)c2n1	NS1 function inh inconclusive, Pf growth 48h 12µM, Pf growth 96h inconclusive
Cc1ccccc1OCC(=O)OCC(=O)c1ccc[nH]1	none (no result: NS1 function inh)
CCCCNc1cc(C)nc(NCc2ccccc2)n1	Pf growth 48h 1.47µM, Pf growth 96h 0.828µM
O=c1c2oc3ccccc3c2ncn1Cc1ccc(F)cc1	Pf growth 48h inconclusive, Pf growth 96h inconclusive (no result: NS1 function inh)
COCCN(CCOC)C(=O)CSc1ccc(S(=O)(=O)N2CCN(C)CC2)cn1	Pf growth 96h inconclusive (no result: NS1 function inh)
CCN1CCN(c2ccc(Cl)cc2NC(=O)c2ccc(-n3nc(C)cc3C)cc2)CC1	Pf growth 48h 4.15µM, Pf growth 96h inconclusive (no result: NS1 function inh)
CCCOc1ccc(C(O)C(CN2CCOCC2)c2ccccc2)cc1 (stereo unspecified)	Pf growth 48h 8.28µM, Pf growth 96h 8.28µM
O=C(c1cnn2ccccc12)N(Cc1ccco1)C1CCCC1	Pf growth 96h 10µM (no result: Pf growth 48h)
CCOC(=O)C1(Cc2cccc(OC)c2)CCN(Cc2cccc(OC)c2O)CC1	Pf growth 48h inconclusive, Pf growth 96h 13.1µM
CC(Oc1ccc(C#N)cc1)C(=O)N1CC=C(c2ccccc2)CC1 (stereo unspecified)	none (no result: NS1 function inh, Pf growth 48h, Pf growth 96h)
COc1ccc(OC)c(S(=O)(=O)N2CCCCC2C(=O)N2CCN(c3ccccn3)CC2)c1 (stereo unspecified)	Pf growth 48h 11.7µM

Assay outcomes as filed in PubChem BioAssay.
